We go through 66 compounds from PubChem BioAssay AID504834 (National Center for Advancing Translational Sciences (NCATS), 2011).

Each structure is given as a SMILES string. Hit rate of the full screen: of about 320,000 compounds, about 22,000 (6.9%) were called active. Another 27% or so got no clear call; they are omitted. Calls come from the whole dose curve; as a rule, active = well fitted inhibition curve with a large enough effect; inconclusive = small, poorly fitted or top-dose-only effect, or another doubt; inactive = no such curve, though single readings can be large or run the other way. The list comes from a sample in which actives are over-represented; it also holds similar structures and randomly drawn compounds.
% is set by controls: 0 for no effect and ±100 for the full control effect; potency is the fitted concentration of half-maximal effect.

The test in a line: Primary qHTS for delayed death inhibitors of the malarial parasite plastid, 96 hour incubation. Conditions: P. falciparum luciferase reporter growth; series mostly up to 28.7 µM; activity change, negative = inhibition: at the top concentration. The source says:
The goal of this screen is to discover new antimalarial compounds that act by inhibiting the development of the apicoplast in the malarial parasite Plasmodium falciparum. The biochemical processes that make this organelle essential for erythrocytic stage parasites are not well understood. However, antibiotics such as azithromycin and tetracycline, which target the apicoplast translational machinery, have a potent antimalarial effect.
We have developed a cell-based assay that measures parasite growth based on the expression of an integrated copy of a firefly luciferase reporter. To detect small molecules that cause this "delayed death" phenotype, erythrocytes infected with the luciferase-expressing parasites were incubated with compounds for either one or two generations, corresponding to 48 and 96 hours, respectively. Compounds that inhibit parasite growth in the second generation, but not the first, should be enriched in antimalarials that target the apicoplast. Growth inhibition is detected by a decrease in luciferase activity.
Assay Provider: David Fidock and Eric Ekland, Columbia University
Keywords: NIH Roadmap, MLPCN, MLI, MLSMR, qHTS, NCGC, qHTS, malaria, luciferase, viability
Four microliters of infected erythrocytes (2% hematocrit, 0.05% parasitemia final concentration) in culture medium were dispensed and the plates incubated for 96 hours at 37 C in 5% CO2. Two microliters of luciferase detection reagent was added and luminescence was detected by a ViewLux (PerkinElmer) reader.
For `Cc1nonc1C1CCCN1C(=O)c1cc(COc2cccc(C(F)(F)F)c2)on1` (stereo unspecified), the “activity change, negative = inhibition” value was 14.5% (inactive). The same measure, in the same setting: the result for `CSCCC(NC(=O)c1ccccc1)C(=O)N1CCCCCCC1` (stereo unspecified) reads -26.5% (inactive). As for `C#CCOCCOCCOCCNc1nc(N2CCN(C(=O)CCCCCCCCCCNC(=O)[C@H]([C@@H](C)CC)n3cc(CCCCN=C(N)N)nn3)CC2)nc(N2CCN(C(=O)CCCCCCCCCCNC(=O)[C@H](CO)n3cc(CCCSC)nn3)CC2)n1`, the Potency was 0.37 µM (active). On to `O=C1CCN(CCc2ccccc2)CCN1CCOc1ccccc1`, for which the “activity change, negative = inhibition” value is 9.44% (inactive). Turning to `CCOc1c(OC)cccc1C(=O)NCC1(c2ccccc2)CCCC1`, the “activity change, negative = inhibition” value was 8.63% (inactive). The same measure, in the same setting: the result for `O=C(c1cccnc1NCc1ccccc1)N1CCOCC1` reads -5.66% (inactive). `COc1cc(OC)cc(-c2cc3nc(C4CCN(C(=O)OC(C)(C)C)CC4)cc(=O)n3[nH]2)c1`: the Potency was 1.65 µM (active). For `Cc1cc(C)c(C#N)c(Nc2cccc(Br)c2)n1`, the “activity change, negative = inhibition” value was -2.25% (inactive). Regarding `O=C(CCl)Nc1cccc(CP(=O)(c2ccccc2)c2ccccc2)c1`, the Potency is 6.57 µM (active).

For the compound `CC(C)(C)NC(=O)C(=O)NCc1ccncc1`, the Potency is 3.29 µM (active).

With `Cc1cc2c(cc1C)N(C(=O)CN1C(=O)c3ccccc3C1=O)C(C)(C)c1ssc(=S)c1-2`, the Potency was 8.28 µM (active). For `COc1ccc(N2C(=O)C3CCCN3C2c2cc(OC)c(OC)cc2OC)cc1` (stereo unspecified), the “activity change, negative = inhibition” value is 45.6% (inactive). `Cc1ccc(NC(=O)NCC(c2cccnc2)N2CCOCC2)cc1` (stereo unspecified): the “activity change, negative = inhibition” value is 11.9% (inactive).

Turning to `Cc1ccc(CNC(=O)[C@@H](NC(=O)Cc2ccccc2)C(C)C)cc1`, the “activity change, negative = inhibition” value was 37.8% (inactive).

In the case of `COc1ccc2c(c1OC)C(=O)N(c1ccc(O)cc1)C2`, the “activity change, negative = inhibition” value was 39% (inactive). Same read-out and setting: the result for `CCOc1ncccc1C(=O)OCC(=O)c1c[nH]c2ccccc12` reads -114% (inactive). As to `COc1ccc(C(=O)NCC(c2ccco2)N2CCc3ccccc32)cc1OC` (stereo unspecified), the “activity change, negative = inhibition” value was -14.9% (inactive). On to `CC(=O)c1ccc2c(ccc3ccccc32)c1`, for which the “activity change, negative = inhibition” value is 55.4% (inactive). The same measure, in the same setting: the result for `COc1ccccc1N1CCN(Cc2cc(OC)c3c(c2)OCO3)CC1` reads -8.21% (inactive); that for `CCNS(=O)(=O)c1ccc(NC(=O)Nc2cccc(C(F)(F)F)c2)cc1`, 14.7% (inactive). The same measure, in the same setting: the result for `O=S(=O)(c1cc(Cl)ccc1Cl)N1CCN(Cc2ccco2)CC1` reads 2.9% (inactive); that for `CC(C)c1ccc(Cc2nnc(NCCCO)[nH]c2=O)cc1`, -6.72% (inactive). Regarding `C=CCNC(=O)c1ccccc1SCc1c(C)noc1C`, the “activity change, negative = inhibition” value is 27.8% (inactive).

Consider `COc1cc(CN2CCC(C(N)=O)CC2)ccc1OCc1ccccc1`, for which the “activity change, negative = inhibition” value was 60% (inactive). Regarding `COc1ccc(N2CCN(C3CCCCC3NS(=O)(=O)c3ccccc3)CC2)cc1` (stereo unspecified), the “activity change, negative = inhibition” value is 19.5% (inactive). Still for that read-out and setting: the result for `O=C(N=C1SC2CS(=O)(=O)CC2N1c1cc(Cl)ccc1Cl)C1CC1` (stereo unspecified) reads 27.7% (inactive); that for `COC(=O)c1c(NC(=O)C(=O)N2CCCCC2)sc2c1CC(C)(C)OC2`, -9.87% (inactive). Consider `O=S(=O)(c1ccc(Br)cc1)n1ccc2ccccc21`, for which the Potency is 2.62 µM (active). For `CCOC(=O)c1ccccc1NC(=O)CSc1nc2ccccc2c(=O)[nH]1`, the “activity change, negative = inhibition” value is -0.129% (inactive). Still for that read-out and setting: the result for `COc1cc(OC)cc(C(=O)NCCCn2ccnc2)c1` reads 30.8% (inactive); that for `O=C(c1ccc(F)cc1)n1c(=S)nc2ccccn21`, 135% (inactive). On to `CCC(C(=O)NCCC(C)C)N(Cc1ccccc1Cl)C(=O)c1snc(C(N)=O)c1N` (stereo unspecified), for which the “activity change, negative = inhibition” value is -16.7% (inactive). Take `CC(=O)Nc1sc2c(c1C(c1cccc(F)c1)N1CCN(CCO)CC1)CCCC2` (stereo unspecified): the Potency was 7.38 µM (active).

Turning to `COc1ccc(CCN(C(=O)COc2ccccc2)c2nc(-c3ccccc3)cs2)cc1OC`, the Potency is 11.7 µM (active). For the compound `CCOc1cc(C(=O)O)ccc1OCCOc1ccccc1`, the “activity change, negative = inhibition” value is 10.2% (inactive). Turning to `COc1ccc([C@@H]2[C@@H]3C(=O)N(C(C)(C)C)C(=O)[C@@H]3[C@]3(Cc4ccccc4)C(=O)N(c4cccc(Br)c4)C(=O)N23)cc1`, the Potency is 1.65 µM (active). As for `CCCCNC(=O)CN1C(=O)NC(Cc2ccccc2)(Cc2ccccc2)C1=O`, the “activity change, negative = inhibition” value was 7.91% (inactive). In the case of `O=C(/C=C/c1cccc(F)c1)NC1CC1`, the “activity change, negative = inhibition” value was 4.57% (inactive). In the case of `COc1ccc(CCNC(=O)c2nnc(CS(=O)(=O)c3ccccc3)o2)cc1OC`, the “activity change, negative = inhibition” value was 21.2% (inactive). On the same count and under the same terms, the result for `Cc1cc(S(=O)(=O)N2CCOCC2)ccc1OCC(=O)N1CCOCC1` reads 9.58% (inactive); that for `COC(=O)c1sccc1NC(=O)COc1ccc(Cl)cc1`, 8.06% (inactive); that for `COc1cc(C(=O)Nc2ncccc2C)ccc1OCC(=O)N1CCOCC1`, -9.13% (inactive).

Turning to `CC(Cc1ccccc1)NCCC(c1ccccc1)c1ccccc1` (stereo unspecified), the Potency was 14.7 µM (active). `CCCCOc1ccc(CON(C(C)=O)C(C)=O)cc1Cl`: the “activity change, negative = inhibition” value was 5.53% (inactive). On the same count and under the same terms, the result for `O=C(Nn1cnc2ccccc2c1=O)c1ccccc1` reads 12.2% (inactive). Still for that read-out and setting: the result for `Cc1ccc2nc(-c3cccc(Br)c3)cc(C(=O)Nn3cnnc3)c2c1` reads -3.98% (inactive); that for `CCCCNC(=O)c1ccc(-n2c(=S)[nH]c3ccccc3c2=O)cc1`, 49.1% (inactive); that for `CCOc1ccccc1NC(=O)C1CCCN(S(=O)(=O)c2ccccc2)C1` (stereo unspecified), 1.92% (inactive). Consider `CN(Cc1ccccc1)C(=O)c1cccc(C(=O)N(C)Cc2ccccc2)c1`, for which the Potency is 13.1 µM (active). Regarding `COc1ccc(OC)c(/C(C)=N\NC(=O)c2cc3cc(Cl)ccc3n2C)c1`, the “activity change, negative = inhibition” value is 0% (inactive).

Turning to `CCCCNC(=O)CCn1c(=S)[nH]c2cc3c(cc2c1=O)OCO3`, the “activity change, negative = inhibition” value is 139% (inactive).

`O=C(Cn1c(NCCO)nc2ccccc21)c1ccc(Cl)cc1Cl`: the “activity change, negative = inhibition” value is 26.7% (inactive). For `C=CCOc1ccc(/C=C/C(=O)OCC(=O)NCC2CCCO2)cc1` (stereo unspecified), the “activity change, negative = inhibition” value is 14.2% (inactive). Still for that read-out and setting: the result for `COc1ccc(-c2nc3c(s2)CCc2onc(-c4ccc(OC)cc4)c2-3)cc1` reads 12.4% (inactive). In the case of `CCOC(=O)Cc1csc(SCC(=O)Nc2ccc(C)cc2F)n1`, the “activity change, negative = inhibition” value is 21.7% (inactive). The same measure, in the same setting: the result for `Cc1ccccc1OCC(=O)NNC(=O)c1ccc(-n2cncn2)c([N+](=O)[O-])c1` reads 23.3% (inactive). For the compound `Cc1ccc(S(=O)(=O)Nc2nc(N)n(-c3ccccc3)n2)cc1`, the “activity change, negative = inhibition” value was -1.37% (inactive). In the case of `CC1CCCCN1C(=O)Cn1c(=O)oc2cc(S(=O)(=O)N3CCCCC3)ccc21` (stereo unspecified), the “activity change, negative = inhibition” value was -24% (inactive). On the same count and under the same terms, the result for `COc1cc(OC)cc(C(=O)NNC(=O)CNC(=O)c2ccc(Br)o2)c1` reads 12.7% (inactive). Take `CCOc1ccc(N(CC(=O)NCc2ccc(OC)cc2)S(=O)(=O)c2c(C)noc2C)cc1`: the Potency is 9.28 µM (active). On to `C[N+](C)(CCCCCC[N+](C)(C)CCCN1C(=O)c2cccc3cccc(c23)C1=O)CCCN1C(=O)c2cccc3cccc(c23)C1=O`, for which the Potency is 0.233 µM (active).

Take `Cc1[nH]c(C)c(S(=O)(=O)N2CCN(c3cccc(C(F)(F)F)c3)CC2)c1C(=O)N1CCCC1`: the “activity change, negative = inhibition” value was -18% (inactive). For the compound `COC(=O)C1=C(C)NC2=C(C(=O)c3ccccc32)C1c1ccc(-c2ccc(C(=O)O)cc2)o1` (stereo unspecified), the “activity change, negative = inhibition” value is 6.59% (inactive). The same measure, in the same setting: the result for `Cc1cc(NC(=O)C(C)N2C(=O)c3ccccc3S2(=O)=O)no1` (stereo unspecified) reads 50.7% (inactive); that for `COc1ccc(NC(=O)CNC(=O)Cn2ccc3ccccc3c2=O)c(OC)c1`, -5.69% (inactive). As for `Cc1ccc(C)c(OCC(=O)NNC(=O)C2CCC2)c1`, the “activity change, negative = inhibition” value was 23.9% (inactive).
